An excerpt weighted towards active compounds, which were near 10% of everything screened.
JMJD2A Tudor – inhibitors of human JMJD2A Tudor domain; Potency, µM (series often up to 114 µM), inactives show top-dose activity change, negative = inhibition, usual class: inhibitors; AlphaScreen JMJD2A-Tudor / H3K4me3 peptide binding; O75164; 4.4% of 390,000 active; AID 504339; further: on the % scale 0 is the no-effect control and ±100 the full control effect; nearly all actives have a fitted effect of over 50% in size
GLS inh – inhibitors of human glutaminase (GLS). O94925. GLS enzymatic activity, qHTS titration. Potency, µM (titrated, usually from 45.5 µM), for the others: at the top dose activity change, negative = inhibition, actives largely listed as inhibitors. 0.21% of 410,000 active. AID 624170; further: on the % scale 0 is the no-effect control and ±100 the full control effect
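Coupled fluorescence readout: glutamate oxidase/HRP/Amplex Red detect glutamate formed by hKGA from L-glutamine (1 mM solution added). Buffer 45 mM KH2PO4 pH 8.2, 0.02% Tween-20; reads at t0 and 30 min RT.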
L3MBTL1 inh – inhibitors of human L3MBTL1 | AlphaScreen L3MBTL1–H3K9me1 peptide binding | 0.66% of 230,000 active | AID 485360 | Potency, µM (doses to about 57.1 µM), for the others: at the top dose activity, negative = inhibition, most hits filed as inhibitors; further: on the % scale 0 is the no-effect control and ±100 the full control effect; nearly all actives have a fitted effect of over 60% in size
Target sequence (Q9Y468 whole entry, looked up): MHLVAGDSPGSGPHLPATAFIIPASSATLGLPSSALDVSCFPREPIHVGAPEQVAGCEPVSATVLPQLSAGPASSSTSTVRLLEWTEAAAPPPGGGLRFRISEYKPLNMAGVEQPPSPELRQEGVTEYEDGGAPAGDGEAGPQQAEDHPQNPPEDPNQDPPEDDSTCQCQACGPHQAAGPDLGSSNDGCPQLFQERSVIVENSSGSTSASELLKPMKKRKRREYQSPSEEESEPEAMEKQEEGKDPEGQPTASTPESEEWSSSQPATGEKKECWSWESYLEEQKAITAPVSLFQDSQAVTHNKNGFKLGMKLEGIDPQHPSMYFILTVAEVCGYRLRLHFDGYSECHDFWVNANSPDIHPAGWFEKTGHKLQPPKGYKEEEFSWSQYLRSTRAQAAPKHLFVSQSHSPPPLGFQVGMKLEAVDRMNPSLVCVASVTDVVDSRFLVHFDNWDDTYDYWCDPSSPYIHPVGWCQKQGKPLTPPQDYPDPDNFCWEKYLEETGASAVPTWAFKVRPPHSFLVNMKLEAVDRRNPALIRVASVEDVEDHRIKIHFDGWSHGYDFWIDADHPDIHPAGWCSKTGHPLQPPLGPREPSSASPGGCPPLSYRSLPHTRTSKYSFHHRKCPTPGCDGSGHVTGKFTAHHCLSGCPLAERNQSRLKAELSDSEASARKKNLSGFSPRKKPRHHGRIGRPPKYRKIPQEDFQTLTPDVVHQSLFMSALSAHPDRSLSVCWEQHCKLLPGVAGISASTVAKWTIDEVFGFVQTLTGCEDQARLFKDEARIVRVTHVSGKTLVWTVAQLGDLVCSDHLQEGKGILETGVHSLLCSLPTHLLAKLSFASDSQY
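First, the protein-peptide complex forms for 30 min at room temperature (L3MBTL1 50 nM, biotinylated H3K9me1 peptide 75 nM). Next, compounds are pin-transferred and incubated 30 min. Finally, AlphaScreen beads are added and read after 30 min.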
HP1b binding inh – inhibitors of HP1-beta chromodomain binding to methylated histone tails. AlphaScreen HP1-beta / biotin-H3K9me3 peptide binding. P83916. 0.56% of 390,000 active. Potency, µM (series often up to 114 µM), for inactives: at the highest dose activity change, negative = inhibition, actives largely listed as inhibitors; further: nearly all actives have a fitted effect of over 70% in size
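Compound inhibition of the preformed complex between 50 nM HP1-beta and 50 nM biotinylated H3K9me3 peptide was read by AlphaScreen. Buffer was PBS pH 7.4 with 0.01% Tween-20. Incubations ran 30 min at room temperature, with 10 ug/mL donor/acceptor beads.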
G9a inh – blocks human histone lysine methyltransferase G9a | Potency, µM (doses to about 102 µM), for inactives: at the top dose activity, negative = inhibition, actives largely listed as inhibitors | G9a H3K9 monomethylation, AlphaScreen, 2 h | Q96KQ7 | 8.8% of 350,000 active | AID 504332; further: on the % scale 0 is the no-effect control and ±100 the full control effect; nearly all actives have a fitted effect of over 75% in size
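Step 1: enzyme (final 20 nM) with compound, 15 min RT. Step 2: substrate peptide 500 nM and SAM 20 uM, 2 h RT. Step 3: anti-H3K9me1 antibody and AlphaScreen beads, 10 min, then plate read.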
BAZ2B block – inhibitors of human BAZ2B bromodomain. Q9UIF8. AlphaScreen BAZ2B-H3K14Ac peptide displacement. Potency, µM (doses to about 114 µM), inactives show at the top dose activity change, negative = inhibition, most hits filed as inhibitors. 4.4% of 360,000 active. AID 504333; further: on the % scale 0 is the no-effect control and ±100 the full control effect; nearly all actives have a fitted effect of over 60% in size
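Multi-concentration screen (max 110 uM) measuring displacement of acetylated histone H3 peptide from BAZ2B by AlphaScreen, using 50 nM protein, 50 nM peptide and 10 ug/mL streptavidin donor plus Ni-chelate acceptor beads.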
Starred values were filed as active, the others as inactive; [ ] = dose if it differs, or a comment. The call rests on the fitted dose curve; in most records, active means well fitted curve in the direction sought with a large enough effect; inconclusive means small, poorly fitted or top-dose-only effect, or another doubt; inactive means no such curve, though single readings can be large; an effect the other way counts as inactive or inconclusive. Potency means the concentration at half of the fitted maximal effect.

For COc1ccc(C(=O)NC(=S)Nc2ccc(N3CCCC3)cc2)cc1 the results were JMJD2A Tudor -19%, GLS inh 0%, L3MBTL1 inh -17%, HP1b binding inh -10%, G9a inh inconclusive and BAZ2B block -28%.
`CC(C)(Sc1cc(C(C)(C)C)c(O)c(C(C)(C)C)c1)Sc1cc(C(C)(C)C)c(O)c(C(C)(C)C)c1` gave JMJD2A Tudor -19%, GLS inh 12%, L3MBTL1 inh 6%, HP1b binding inh 41%, G9a inh -1% and BAZ2B block -1%.
Cc1ccc(NC(=O)Cn2nnc(-c3nc(-c4ccc(Cl)cc4)no3)c2N)cc1C was read as JMJD2A Tudor 9%, GLS inh 3%, HP1b binding inh 28%, G9a inh inconclusive and BAZ2B block -10%.
CN(C)CCCC(=O)c1ccc2c(c1)OCO2 was read as JMJD2A Tudor -12%, GLS inh 2%, HP1b binding inh 16%, G9a inh -1%[59 µM] and BAZ2B block 4%.
CCCCOc1ccc(C(=O)NC)cc1 was read as JMJD2A Tudor -5%, GLS inh 8%, L3MBTL1 inh 10%, HP1b binding inh 9%, G9a inh 13%[12.7 µM] and BAZ2B block -4%.
`CCCn1c(=O)[nH]c(=O)c2c1nc(-c1ccc(C#N)cc1)n2CCOC` gave JMJD2A Tudor -12%, GLS inh 9%, HP1b binding inh -1%, G9a inh inconclusive and BAZ2B block 1%.
CCOC(=O)N1CCN(Cc2ccccn2)CC1 was read as JMJD2A Tudor 0.79µM*, GLS inh -11%, HP1b binding inh 18%, G9a inh 7.1µM* and BAZ2B block inconclusive.
For Cc1cccc(OCc2cc(=O)n3c(-c4ccccc4)csc3n2)c1C the results were JMJD2A Tudor -19%, GLS inh -3%, HP1b binding inh 32%, G9a inh 9%[59 µM] and BAZ2B block -22%.
CC1=C(C(=O)Nc2ccccc2)C2(CCCCC2)C(C#N)=C(SCC(N)=O)N1 was read as JMJD2A Tudor 14µM*, GLS inh inconclusive, HP1b binding inh -15%, G9a inh 10% and BAZ2B block inconclusive.
Screening O=C(CSc1cn[nH]n1)Nc1ccccc1C(=O)O returned JMJD2A Tudor 79µM*, GLS inh 0%, HP1b binding inh 5%, G9a inh 7.9µM* and BAZ2B block -10%.
COc1ccccc1NC(=O)C1=C(C)Nc2nc(-c3ccco3)nn2C1c1cccc(C)c1 (stereo unspecified) was read as JMJD2A Tudor -20%, GLS inh 4%, HP1b binding inh 19%, G9a inh 17%[59 µM] and BAZ2B block -15%.
O=C(c1n[nH]c2ccccc12)N1CCCCC1 was read as JMJD2A Tudor 1%, GLS inh inconclusive, L3MBTL1 inh 11%, HP1b binding inh 42%, G9a inh -10% and BAZ2B block -2%.
O=C(NCc1ccco1)c1ccc(COc2ccccc2Cl)cc1 was read as JMJD2A Tudor 56µM*, GLS inh 11%, L3MBTL1 inh -5%, HP1b binding inh -24%, G9a inh inconclusive and BAZ2B block -3%.
Screening COc1ccccc1CNC(=O)c1ccc2nc(-c3ccccc3)c(-c3ccccc3)nc2c1 returned JMJD2A Tudor -19%, GLS inh 2%, HP1b binding inh 23%, G9a inh -3%[59 µM] and BAZ2B block -1%.
COc1ccc(CCNC(=O)c2cc(Nc3ccccc3)nc3ccccc23)cc1OC was read as JMJD2A Tudor -18%, GLS inh -7%, HP1b binding inh 49%, G9a inh 0%[59 µM] and BAZ2B block 6%.
COc1ccc(NC(=O)c2ccc(C(=O)c3ccccc3)o2)cc1 was read as JMJD2A Tudor 5%, GLS inh -3%, L3MBTL1 inh 2%, HP1b binding inh 36%, G9a inh 3%[2.33 µM] and BAZ2B block 2%.
CCN(c1ccccc1)c1cc(C)nc2nc(C)nn12 was read as JMJD2A Tudor -6%, GLS inh -2%, L3MBTL1 inh 1%, HP1b binding inh 28%, G9a inh -8%[59 µM] and BAZ2B block 6%.
For CCN1CCN(C2=CC3=CC(=C(C#N)C#N)CCC3CC2)CC1 (stereo unspecified) the results were JMJD2A Tudor 9%, GLS inh 20%, HP1b binding inh 50%, G9a inh 45µM* and BAZ2B block -25%.
COc1ccccc1NC(=O)C(C(C)C)N1C(=O)c2ccccc2C1=O (stereo unspecified) was read as JMJD2A Tudor -18%, GLS inh -3%, L3MBTL1 inh 1%, HP1b binding inh 11% and BAZ2B block 10%.
COc1ccc(NS(=O)(=O)c2ccc3[nH]c4c(c3c2)CCCC4)c(OC)c1 was read as JMJD2A Tudor inconclusive, GLS inh -8%, HP1b binding inh -32%, G9a inh 10µM* and BAZ2B block inconclusive.
For Cc1nc2c(cc(Oc3ccc(S(=O)(=O)N4CCOCC4)cn3)c3ccsc32)s1 the results were JMJD2A Tudor -17%, GLS inh -6%, L3MBTL1 inh -9%, HP1b binding inh 23%, G9a inh 71µM* and BAZ2B block 1%.
For CC(=O)c1cc(CN2CCC(N3CCC(C(=O)N4CCCC4)CC3)CC2)cs1 the results were JMJD2A Tudor 4%[11.4 µM], GLS inh -11%, L3MBTL1 inh -12%, HP1b binding inh 32%, G9a inh 11µM* and BAZ2B block -35%.
Cc1cccc(NC(=S)N/N=C/c2cccn2Cc2ccc(F)cc2)c1 was read as JMJD2A Tudor -18%, GLS inh -3%, HP1b binding inh -4%, G9a inh inconclusive and BAZ2B block 8.9µM*.
Screening COc1ccc(CN(C)C(=O)Cn2cc(C)c(=O)[nH]c2=O)cc1OC returned JMJD2A Tudor 79µM*, GLS inh -3% and HP1b binding inh 29%.
`N#Cc1ccc(C(=O)N2CCN(S(=O)(=O)c3ccc(Br)s3)CC2)cc1` gave JMJD2A Tudor -7%, GLS inh -3%, L3MBTL1 inh inconclusive, HP1b binding inh 40%, G9a inh inconclusive and BAZ2B block -13%.
For Oc1ccc(F)c2cccnc12 the results were JMJD2A Tudor 10µM*, GLS inh inconclusive, L3MBTL1 inh inconclusive, HP1b binding inh -18%, G9a inh -4%[59 µM] and BAZ2B block 16µM*.

Compound activity (PubChem)
